Assay outcomes: PubChem BioAssay, Buhrlage Lab, Dana-Farber Cancer Institute and Novartis Institutes for BioMedical Research (Cambridge, Mass)
USP17 inh: human USP17-like deubiquitinase inhibition. A8MUK1. purified USP17, Ub-rhodamine cleavage fluorescence, 3 h. inhibition, % at 50 µM. hit rate 6.5% among 47,000. AID 1645855
USP8 block: blocks human USP8 ubiquitin-rhodamine cleavage. P40818. purified USP8, Ub-rhodamine cleavage fluorescence, 30 min. inhibition, % at 20 µM. hit rate 4.2% among 47,000
USP30 inh: inhibitors of human USP30 deubiquitinase; hit rate 5.3% among 47,000; Q70CQ3; AID 1645860; purified USP30, Ub-rhodamine cleavage fluorescence; inhibition, % at 25 µM
A number is an active result; 0 = inactive; - = not tested or not shown. An excerpt weighted towards active compounds, which were near 12% of everything screened. Rule as the data show it: active = inhibition above about 30%; inactive = the rest.

SMILES | USP17 inh | USP8 block | USP30 inh
Cc1ccc(C)c(CSC2=NCCN2C(=O)Cc2ccc(F)cc2)c1 | 0 | 0 | 0
O=C(Cc1ccc(Cl)cc1)Nc1ccc2nn(-c3ccc(F)cc3)nc2c1 | 45 | 0 | -
Nc1c2c(nc3cc(Cl)ccc13)CCCC2=O | 0 | 45 | 0
Cn1c(NC(=O)c2ccccc2Cl)c(-c2ccccn2)c(=O)c2ccccc21 | 0 | 0 | 0
CC1(C)Cc2nc3sc4c(=O)n(CC(=O)NCc5ccccc5)cnc4c3cc2CO1 | 54 | 0 | 0
CCCc1ccc2c(c1CO)OC(C(C)(C)O)C2 (configuration not stated) | 0 | 0 | 0
COc1ccccc1S(=O)(=O)N1CCCC(c2nn(C)c3nccnc23)C1 (configuration not stated) | 0 | 0 | 0
CCc1ccc2[nH]c(=O)c(CN(CCc3ccc(OC)c(OC)c3)C(=O)Nc3ccccc3)cc2c1 | 44.2 | 0 | 54.4
Fc1ccc(Nc2nc(Nc3cccc(F)c3)nc3nccnc23)cc1 | 0 | 0 | 61
Cc1ccccc1-c1nnc2sc(COc3ccc(Cl)cc3)nn12 | 68 | 31 | 80
O=C(NCC1CC1)c1cc(-c2ccn(C3CCCC3)n2)n2ccccc12 | 0 | 0 | 0
CO[C@H]1CN(C(=O)Nc2ccccc2-c2ccccc2)[C@@H]2CC[C@@H](O)[C@H]1C2 | 0 | 0 | 0
COc1cc(OC)cc(C(=O)Nc2n[nH]c(C)c2-c2cccc(C)c2)c1 | 0 | 0 | 0
COc1ccc(N2CCN(C(=O)c3ncccn3)CC2)cc1 | 0 | 0 | 0
Cc1cc(NC(=O)CN2C(=O)C(=O)c3ccccc32)ccc1-n1ncnn1 | 0 | 32 | 0
Cc1cc(NCC2CC2)n2nc(Nc3cc(Cl)ccc3C)nc2n1 | 71 | 0 | 31
CC(=O)Nc1ccc(NC(=O)c2cc(-c3cc(C)cc(C)c3O)n[nH]2)cc1 | 35 | 0 | 62
CCCCCCCCCCCC[C@@]1(C(=O)O)OC(=O)[C@@H](O)[C@@]1(O)C(=O)O | 0 | 0 | 41.4
O=C(CC1CCCC1)N1C[C@H](OCc2ccncc2)[C@H]2OCCC[C@H]21 | 0 | 0 | 0
CCOc1ccccc1CN1CCC[C@@H](Cn2nnc(-c3ccncc3)n2)C1 | 0 | 0 | 32
Cc1ccc(C)c(NC(=O)Cn2cc(C(=O)C3CC3)c3ccccc32)c1 | 62.4 | 92.9 | 75.8
CC1CCN(Cc2nnc(-c3cn(CC(=O)NC4CCCCC4)c4ccccc34)o2)CC1 | 35 | 0 | 60
O=C(Cn1cc(-c2nnc(CN3CCCCC3)o2)c2ccccc21)NCCC1=CCCCC1 | 0 | 0 | 0
O=S1(=O)NC[C@H]2CCN(Cc3ccccc3)CC[C@H]21 | 0 | 0 | 0
COc1cc(=O)c(C(=O)Nc2ccc(C#N)cc2)nn1-c1cccc(F)c1 | 64 | 62 | 0
SMILES | USP17 inh | USP8 block | USP30 inh
CS(=O)(=O)c1cccc(N2CCN(Cc3ccc(F)cc3F)C2=O)c1 | 0 | 0 | 0
Cc1ccc(OCC(=O)Nc2onc3c2CCCC3)cc1C | 0 | 0 | 0
CC(C)CC(=O)N1CCCC1c1nnc(C(=O)Nc2cccc(F)c2)s1 (configuration not stated) | 0 | 0 | 0
CCn1c(=O)[nH]c2ccc(Br)cc2c1=O | 0 | 0 | 0
COCCN1CCS(=O)(=O)c2c(Cl)c(F)nc(Oc3ccc(OC)cc3)c21 | 0 | 0 | 0
O=C1NCC2(CCC(C(=O)Nc3nncs3)CC2)Oc2ccccc21 (configuration not stated) | 0 | 0 | 0
CC(C)[C@H](NC(=O)[C@H](Cc1ccccc1)n1c(=O)[nH]c2ccccc2c1=O)C(=O)N1CCC(C(=O)O)CC1 | 0 | 0 | 0
Cc1ccc(S(=O)(=O)N2CC(C(=O)NC3CCCCC3)C3(CCOCC3)C2)cc1 (configuration not stated) | 0 | 0 | 31.1
COc1cc(OC)c(NC(=O)CCC(=O)N2CCCn3nc(C)cc32)cc1Cl | 0 | 0 | 0
CCc1cc2c(=O)n3c(nc2s1)/C(=C/c1ccc(C#N)cc1)CC3 | 0 | 0 | 0
Cc1ccc(NC(=O)c2ccc3c(=O)n4c(nc3c2)CCCCC4)cc1S(=O)(=O)N1CCOCC1 | 36 | 0 | -
Cc1ccc(NC(=O)CN2c3ccccc3S(=O)(=O)c3ccccc32)c(C)c1 | 0 | 0 | 0
CC[C@]12CC[C@@]3(CO)[C@H](CCC4=C5C(CC4)[C@H](C(=O)OC)CC513)CN2 (some centres not stated) | 0 | 0 | 0
Cc1cc(NS(=O)(=O)c2cc3n(c2)CCCNC3=O)ccc1F | 0 | 0 | 0
C[C@]12C(=O)N(c3ccccc3C(=O)NCCc3ccccc3)C(=O)N1CCc1c2[nH]c2ccccc12 | 41.2 | 0 | 0
FC(F)(F)c1cc(Oc2ccc(-n3cccc3)cc2)cc(C(F)(F)F)c1 | 0 | 0 | 0
N#Cc1ccc(-c2ccc(S(=O)(=O)C3CCN(CC(=O)c4ccc(F)cc4)CC3)cc2)cc1 | 0 | 0 | 0
Nc1cccc(-c2n[nH]c(-c3ccccc3)n2)c1 | 0 | 0 | 0
CC(C)(C)C(=O)N1CCCC(c2ccnc3ncnn23)C1 (configuration not stated) | 0 | 0 | 0
CCOc1ccc(CCNC(=O)c2cnc(Nc3ccccc3OC)c3ccccc23)cc1OCC | 0 | 0 | 0
Brc1ccccc1CN1CCN(Cc2ccccn2)CC1 | 0 | 0 | 0
CCOC(=O)c1sc2c(c1C)c(=O)n(C)c(=O)n2CC(=O)N1CCOCC1 | 0 | 0 | 0
CC(C)(C)OC(=O)N1CCC[C@H]1C(=O)N1CCC(C(=O)N[C@@H](CC(N)=O)C(=O)O)(c2ccccc2)CC1 | 0 | 0 | 32.4
Nc1ncc2c(n1)CCN(c1ncc(C(F)(F)F)cc1Cl)C2 | 0 | 0 | 0
Cc1ccc2nc(Nc3nc(-c4cnc(N5CCCC5)nc4C)cc(=O)[nH]3)nc(C)c2c1 | 0 | 0 | 0
SMILES | USP17 inh | USP8 block | USP30 inh
O=C(CN1C(=O)c2ccccc2C1c1c[nH]c2ccccc12)NCc1ccc(F)cc1 (configuration not stated) | 0 | 0 | 0
O=C(O)c1cccc2nc(-c3cccc4ccccc34)cnc12 | 0 | 0 | 0
COc1ccc(-n2nc(C)c3c2NC(=O)CC3C(=O)c2ccc3c(c2)OCCO3)cc1 (configuration not stated) | 0 | 0 | 0
O=C(O)c1cc([N+](=O)[O-])ccc1N1CCC(Cc2ccccc2)CC1 | 0 | 0 | 30.9
O=C(c1ccc(Cl)cc1)c1c[nH]cc1-c1cccc(Br)c1 | 0 | 0 | 0
COc1ccc(S(=O)(=O)Nc2ccccc2Cl)cc1C(=O)N1CCCCCC1 | 0 | 0 | 0
Cc1ccc(NC(=O)Nc2nnc(CC(=O)N3CCCCC3)s2)cc1C | 0 | 0 | 0
Cc1ccc(C)c(NC(=O)CCc2nc(CSc3nc4ccccc4o3)no2)c1 | 0 | 0 | 52
O=C(c1nc(CS(=O)(=O)c2ccccc2)no1)N1CCCCCC1 | - | 0 | 0
Cc1ccc(NC(=O)c2nnn(-c3ccccc3)c2C)c(C)c1 | 0 | 0 | 0
CN1CCN(C(=O)c2ccc(-c3ccc(NCc4ccccc4)nn3)cc2)CC1 | 0 | 0 | 0
O=C1NCCCC1Cc1ccc(-c2cccc(C(=O)N3CCc4ccccc4C3)c2)cc1 (configuration not stated) | 55 | 61 | 35
O=C(Cc1nnc(-c2ccccn2)o1)NCc1cccc(Cl)c1 | 0 | 0 | 0
